# Laboratory results: PubChem BioAssay (EPA / NIEHS)
# Active and inactive are the calls of the source. The calls were made as follows: active = hit-call score of the fitted dose curve at least 0.9, where 1 is the maximum; inactive = score below 0.9.
# Key:
# [1] = target: Transcription factor E2F1 (Homo sapiens) (UniProt Q01094); assay: ATG_E2F_CIS: Attagene CIS-FACTORIAL HepG2 Assay for human E2F Transcription Factor 1 (AID 2282935); settings: HepG2 Attagene cis-reporter, E2F reporter RNA transcripts; actives raise or lower the signal
# Chain of Transcription factor E2F1 (Homo sapiens) (Q01094 whole entry, looked up): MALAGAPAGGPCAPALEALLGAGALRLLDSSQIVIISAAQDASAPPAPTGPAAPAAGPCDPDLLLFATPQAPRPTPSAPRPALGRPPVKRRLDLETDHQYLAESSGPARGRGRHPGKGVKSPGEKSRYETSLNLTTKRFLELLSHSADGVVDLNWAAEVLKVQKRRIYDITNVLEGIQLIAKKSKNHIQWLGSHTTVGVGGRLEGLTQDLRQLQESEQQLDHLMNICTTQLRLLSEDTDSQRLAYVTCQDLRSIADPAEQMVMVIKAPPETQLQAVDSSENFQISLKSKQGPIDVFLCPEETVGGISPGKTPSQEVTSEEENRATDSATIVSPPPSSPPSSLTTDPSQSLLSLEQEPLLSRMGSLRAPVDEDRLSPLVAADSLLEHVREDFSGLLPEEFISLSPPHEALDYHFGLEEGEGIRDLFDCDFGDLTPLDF
# How it was run: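 Cis-element reporter mRNA induction in transiently transfected HepG2, 24 h exposure. Activity fitted in both directions relative to DMSO negative control.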
# [2] = ATG_E_Box_CIS: Attagene CIS-FACTORIAL HepG2 Assay for human Enhancer Box (E-box) (AID 2282936); settings: HepG2 E-box cis-reporter transcription, actives raise or lower the signal
# How it was run: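 Cells: HepG2 (human liver), transient MRTU transfection. Exposure 24 h. RNA → oligo(dT) RT → PCR → 6-FAM label → HpaI → CE. Activity fitted both directions relative to DMSO.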
# [3] = ATG_M_61_CIS: Attagene CIS-FACTORIAL HepG2 Assay for M61 Transcription Factor (Internal Marker) (AID 2282937); settings: HepG2 Attagene CIS-FACTORIAL M61 internal marker reporter; actives raise or lower the signal
# How it was run: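 This endpoint serves as an internal background control within a multiplexed HepG2 cis-reporter panel. Cells are exposed for 24 h; reporter mRNA is amplified, fluorescently labelled and sized by capillary electrophoresis, with DMSO as negative control.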
# [4] = ATG_EGR_CIS: Attagene CIS-FACTORIAL HepG2 Assay for human Early Growth Response 1 (EGR1) (AID 2282938); settings: HepG2 Attagene CIS-FACTORIAL EGR reporter mRNA; actives raise or lower the signal
# How it was run: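 HepG2, transient MRTU transfection (cis promoters), 24 h compound. RNA → RT (oligo-dT) → PCR → 6-FAM labelling → HpaI cut → CE fluorescence. Bidirectional fit, DMSO baseline.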
# [5] = ATG_M_19_CIS: Attagene CIS-FACTORIAL HepG2 Assay for M19 Transcription Factor (Internal Marker) (AID 2282939); settings: HepG2 Attagene CIS-FACTORIAL M19 internal marker reporter; actives raise or lower the signal
# How it was run: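 HepG2, MRTU transient transfection, 24 h dosing. Total RNA → RT-PCR → 6-FAM primer extension → HpaI digest → CE fluorescence. Bidirectional curve fit, DMSO negative control.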
# [6] = ATG_Ets_CIS: Attagene CIS-FACTORIAL HepG2 Assay for human Erythroblast Transformation Specific (ETS) (AID 2282941); settings: HepG2 ETS cis-reporter transcription, actives raise or lower the signal
# How it was run: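 Steps: transfect HepG2 with multiple reporter units; treat compound 24 h; isolate RNA, DNase-treat, reverse-transcribe; PCR-amplify, label with 6-FAM, digest with HpaI; separate by capillary electrophoresis. Activity fitted both directions versus DMSO.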
# [7] = ATG_FoxO_CIS: Attagene CIS-FACTORIAL HepG2 Assay for human Forkhead box O (FoxO) (AID 2282943); settings: HepG2 Attagene cis-reporter, FoxO element, mRNA; actives raise or lower the signal
# How it was run: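 Human hepatoma HepG2 cells carry transiently introduced reporter transcription units controlled by cis promoter elements. Chemical treatment lasted 24 h, and mRNA signal was compared with DMSO.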
# [8] = ATG_GATA_CIS: Attagene CIS-FACTORIAL HepG2 Assay for human GATA Binding Protein (AID 2282944); settings: HepG2 GATA cis-element reporter, Attagene multiplex mRNA; actives raise or lower the signal
# How it was run: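 Cells: HepG2, transiently transfected with cis-regulated reporter transcription units. Exposure: 24 h. Detection: RT-PCR plus capillary electrophoresis of FAM-labeled fragments. Analysis: bidirectional, DMSO as baseline.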
# [9] = target: Hepatocyte nuclear factor 3-beta (Homo sapiens) (UniProt Q9Y261); assay: ATG_FoxA2_CIS: Attagene CIS-FACTORIAL HepG2 Assay for human Forkhead box A2 (FOXA2) (AID 2282942); settings: HepG2 cis-reporter transcription factor activity, 24 h; actives raise or lower the signal
# Chain of Hepatocyte nuclear factor 3-beta (Homo sapiens) (Q9Y261 whole entry, looked up): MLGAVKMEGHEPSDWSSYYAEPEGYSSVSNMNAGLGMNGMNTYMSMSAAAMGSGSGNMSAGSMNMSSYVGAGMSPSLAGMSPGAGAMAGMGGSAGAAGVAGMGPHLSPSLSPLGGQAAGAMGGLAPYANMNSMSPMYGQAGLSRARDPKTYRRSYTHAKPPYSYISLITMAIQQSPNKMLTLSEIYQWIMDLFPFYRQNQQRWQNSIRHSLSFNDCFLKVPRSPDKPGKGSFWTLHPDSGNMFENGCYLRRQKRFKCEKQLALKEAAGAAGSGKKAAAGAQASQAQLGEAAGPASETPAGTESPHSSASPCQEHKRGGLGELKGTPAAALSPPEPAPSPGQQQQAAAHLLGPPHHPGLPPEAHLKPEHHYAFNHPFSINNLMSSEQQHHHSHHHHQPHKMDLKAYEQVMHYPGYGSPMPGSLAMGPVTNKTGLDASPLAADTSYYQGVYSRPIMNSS
# How it was run: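 Cells: HepG2, transient multiplex reporter transfection. Exposure 24 h. Detection: reporter-specific RT-PCR, fluorescent labelling, restriction digest, capillary electrophoresis. Analysis: bidirectional curve fit, DMSO as negative control.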
# [10] = ATG_ERE_CIS: Attagene CIS-FACTORIAL HepG2 Assay for Estrogen Response Element (ERE) (AID 2282940); settings: HepG2 ERE cis-reporter, Attagene RNA transcript; actives raise or lower the signal
# How it was run: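 After a 24 h chemical treatment, RNA from reporter-transfected HepG2 cells is reverse-transcribed, PCR-amplified and fluorescently labelled. Fragments separated by capillary electrophoresis give reporter signal; DMSO serves as negative control.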
SMILES,outcome [1],outcome [2],outcome [3],AC50 [4],outcome [5],outcome [6],AC50 [7],outcome [8],outcome [4],outcome [9],outcome [7],outcome [10],AC50 [10],AC50 [9]
C=CC(O)CCCCC (stereo not drawn),inactive,inactive,inactive,100 µM (active),inactive,inactive,100 µM (active),inactive,–,–,–,–,–,–
C=CC(=O)OCCCCCC,inactive,inactive,inactive,–,inactive,inactive,–,inactive,inactive,inactive,inactive,–,–,–
C=C1CC[C@H]2O[C@]2(C)CC[C@@H]2[C@@H]1CC2(C)C,inactive,inactive,inactive,–,–,inactive,–,inactive,inactive,inactive,inactive,inactive,–,–
CCOC(=O)C=Cc1ccccc1,inactive,inactive,inactive,–,inactive,inactive,–,inactive,–,inactive,inactive,–,–,–
CCOC(=O)C(=O)OCC,inactive,inactive,inactive,–,–,inactive,–,inactive,–,inactive,inactive,inactive,–,–
COc1ccccc1O,inactive,inactive,inactive,–,–,inactive,–,inactive,inactive,–,inactive,inactive,–,–
CC(C)(O)C(=O)c1ccc(OCCO)cc1,inactive,inactive,inactive,–,–,inactive,–,inactive,inactive,inactive,inactive,–,–,–
CN(C)CCC=C1c2ccccc2CCc2ccccc21,inactive,–,inactive,41 µM (active),inactive,inactive,–,inactive,–,inactive,inactive,inactive,–,–
CCOC(=O)CC1(C)OCC(C)O1 (stereo not drawn),inactive,inactive,inactive,–,inactive,inactive,–,inactive,–,–,inactive,–,–,–
CC(=O)Oc1c(C)c(C)c2c(c1C)CC[C@@](C)(CCC[C@H](C)CCC[C@H](C)CCCC(C)C)O2,inactive,inactive,inactive,–,inactive,inactive,–,inactive,–,–,inactive,inactive,–,–
CC(C)(C)C1CCC(O)CC1 (stereo not drawn),inactive,inactive,inactive,–,–,inactive,–,inactive,inactive,–,inactive,–,32.8 µM (active),–
CN(C)c1ccc(C=O)cc1,inactive,inactive,inactive,–,–,inactive,–,inactive,–,inactive,inactive,inactive,–,–
CC(O)CNCC(C)O (stereo not drawn),inactive,inactive,inactive,–,inactive,inactive,–,inactive,–,–,inactive,–,–,–
c1ccc2c(c1)-c1ccc3ccc4cccc5cc-2c1c3c45,inactive,inactive,inactive,–,inactive,inactive,–,inactive,–,–,inactive,–,0.374 µM (active),0.381 µM (active)
CCCCCC1C(=O)CCC1CC(=O)OC (stereo not drawn),inactive,–,inactive,–,inactive,inactive,–,inactive,inactive,inactive,inactive,inactive,–,–
